# Reference: the supplement of paper PMC8728848
# Many of the other results were omitted from the sample, so the strongest signals are more common in it than they were.
# B1: GST-Gap1 (Streptococcus parasanguinis), A1C3L5 (protein)
# chain: MFYFVPSWYNGQRQWYYDTPWWFRVKNRMTFDDSVNQVKMFLQGQEEIGLMILNYQPQLRYFLHKQNIFGIYYWSFFDDIQNITRSYTKIIHLKDLNWPEGCEFLYSPFAVVVRLKGEIFAIVNYAEDGNLHSVSFQKNGKVTKDYIFDDRGFLSSILYYDIDERPLYQDYLNINGVWQVREFLKKENDPTPILMINDFSDQTFSKKYYNGWEELIKERLAIFQNNHVENEDVFVLASDTQHNQLVSSIFKEHRKIYSFFGNRFNLENLGQDRISINDATFLVVDTEKNEELLRKTCENLVFKSIPIVRLSPFDSRLRLGHSQTVKEQIIYFHIDNIELDELYSVIAIILELMTLHLDIELRIVTFRQDFQLDLLKTWIIDFIKTNHFEDLLFKQISEGENEIEDEGEIELSRIAMECFTNENQIIKCLDTARLVIDLGIEPDLYTQIASISAGIPQINRVSSDYVIHQKNGLVISDISKLSSAIEFYFDGLFNWNEALIYAVRKMSDYTSGKILKQWKGMLKKK
# Experiments:
# Experiment in all cases: glycan array binding signal (z-score within array); higher = stronger binding
# Conditions in all cases: glycan notation: IUPAC condensed, linker removed
# [1] = target: GalNAc(b1-3)Gal(a1-4)Gal(b1-4)GlcNAc
# Outline: (§1)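 Glycan array data came from 3228 arrays in the Consortium for Functional Glycomics database, and only arrays with an available protein sequence were kept. Glycan names were put into IUPAC-condensed notation, and columns mapping to the same glycan were averaged. The binding signal is a within-array Z-score, averaged across arrays of one protein sequence run at different concentrations or buffers and across linkers. A negative Z-score can be read as non-binding.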
# GalNAc(b1-4)GlcNAc = target: GalNAc(b1-4)GlcNAc
# Outline: as §1
# GlcA(b1-3)GlcNAc = target: GlcA(b1-3)GlcNAc
# Outline: as §1
# [2] = target: GlcNAc(b1-3)Gal(b1-4)GlcNAc(b1-2)Man(a1-3)[GlcNAc(b1-3)Gal(b1-4)GlcNAc(b1-2)Man(a1-6)]Man(b1-4)GlcNAc(b1-4)GlcNAc
# Outline: as §1
# [3] = target: GlcNAc(b1-3)Gal(b1-4)GlcNAc(b1-3)Gal(b1-4)GlcNAc(b1-3)Gal(b1-4)GlcNAc(b1-2)Man(a1-3)[GlcNAc(b1-3)Gal(b1-4)GlcNAc(b1-3)Gal(b1-4)GlcNAc(b1-3)Gal(b1-4)GlcNAc(b1-2)Man(a1-6)]Man(b1-4)GlcNAc(b1-4)[Fuc(a1-6)]GlcNAc
# Outline: as §1
# [4] = target: GlcNAc(b1-3)Gal(b1-4)GlcNAc(b1-3)Gal(b1-4)GlcNAc(b1-3)Gal(b1-4)GlcNAc(b1-3)Gal(b1-4)GlcNAc(b1-2)Man(a1-3)[GlcNAc(b1-3)Gal(b1-4)GlcNAc(b1-3)Gal(b1-4)GlcNAc(b1-3)Gal(b1-4)GlcNAc(b1-3)Gal(b1-4)GlcNAc(b1-2)Man(a1-6)]Man(b1-4)GlcNAc(b1-4)GlcNAc
# Outline: as §1
# [5] = target: GlcNAc(b1-3)Gal(b1-4)GlcNAc(b1-3)Gal(b1-4)GlcNAc(b1-3)Gal(b1-4)GlcNAc(b1-3)Gal(b1-4)GlcNAc(b1-2)Man(a1-3)[GlcNAc(b1-3)Gal(b1-4)GlcNAc(b1-3)Gal(b1-4)GlcNAc(b1-3)Gal(b1-4)GlcNAc(b1-3)Gal(b1-4)GlcNAc(b1-2)Man(a1-6)]Man(b1-4)GlcNAc(b1-4)[Fuc(a1-6)]GlcNAc
# Outline: as §1
# [6] = target: GlcNAc(b1-3)Gal(b1-4)GlcNAc(b1-3)Gal(b1-4)GlcNAc(b1-3)Gal(b1-4)GlcNAc(b1-3)Gal(b1-4)GlcNAc(b1-2)[GlcNAc(b1-3)Gal(b1-4)GlcNAc(b1-3)Gal(b1-4)GlcNAc(b1-3)Gal(b1-4)GlcNAc(b1-3)Gal(b1-4)GlcNAc(b1-6)]Man(a1-6)[GlcNAc(b1-3)Gal(b1-4)GlcNAc(b1-3)Gal(b1-4)GlcNAc(b1-3)Gal(b1-4)GlcNAc(b1-3)Gal(b1-4)GlcNAc(b1-2)Man(a1-3)]Man(b1-4)GlcNAc(b1-4)[Fuc(a1-6)]GlcNAc
# Outline: as §1
# GlcNAc(b1-3)Man = target: GlcNAc(b1-3)Man
# Outline: as §1
# MurNAc(b1-4)GlcNAc = target: MurNAc(b1-4)GlcNAc
# Outline: as §1
# [7] = target: Neu5Ac(a2-3)Gal(b1-3)GalNAc(b1-4)[Neu5Ac(a2-8)Neu5Ac(a2-3)]Gal(b1-4)Glc
# Outline: as §1
# [8] = target: Neu5Ac(a2-3)Gal(b1-4)GlcNAc(b1-2)Man(a1-3)[Neu5Ac(a2-3)Gal(b1-4)GlcNAc(b1-2)Man(a1-6)]Man(b1-4)GlcNAc(b1-4)GlcNAc
# Outline: as §1
# [9] = target: Neu5Ac(a2-3)Gal(b1-4)GlcNAc(b1-3)Gal(b1-4)GlcNAc(b1-2)Man(a1-3)[Neu5Ac(a2-3)Gal(b1-4)GlcNAc(b1-3)Gal(b1-4)GlcNAc(b1-2)Man(a1-6)]Man(b1-4)GlcNAc(b1-4)GlcNAc
# Outline: as §1
# [10] = target: Neu5Ac(a2-3)Gal(b1-4)GlcNAc(b1-3)Gal(b1-4)GlcNAc(b1-3)Gal(b1-4)GlcNAc(b1-2)Man(a1-3)[Neu5Ac(a2-3)Gal(b1-4)GlcNAc(b1-3)Gal(b1-4)GlcNAc(b1-3)Gal(b1-4)GlcNAc(b1-2)Man(a1-6)]GalNAc
# Outline: as §1
# [11] = target: Neu5Ac(a2-3)Gal(b1-4)GlcNAc(b1-3)Gal(b1-4)GlcNAc(b1-6)[Gal(b1-3)]GalNAc
# Outline: as §1
# [12] = target: Neu5Ac(a2-3)Gal(b1-4)[Fuc(a1-3)]GlcNAc(b1-6)[Gal(b1-3)]GalNAc
# Outline: as §1
# [13] = target: Neu5Ac(a2-6)Gal(b1-4)GlcNAc(b1-2)Man(a1-3)[GlcNAc(b1-2)Man(a1-6)]Man(b1-4)GlcNAc(b1-4)GlcNAc
# Outline: as §1
# [14] = target: Neu5Ac(a2-6)Gal(b1-4)GlcNAc(b1-2)Man(a1-3)[Neu5Ac(a2-3)Gal(b1-4)GlcNAc(b1-2)Man(a1-6)]Man(b1-4)GlcNAc(b1-4)GlcNAc
# Outline: as §1
# [15] = target: Neu5Ac(a2-6)Gal(b1-4)GlcNAc(b1-2)[Neu5Ac(a2-6)Gal(b1-4)GlcNAc(b1-4)]Man(a1-3)[GlcNAc(b1-4)][Neu5Ac(a2-6)Gal(b1-4)GlcNAc(b1-2)[Neu5Ac(a2-6)Gal(b1-4)GlcNAc(b1-6)]Man(a1-6)]Man(b1-4)GlcNAc(b1-4)GlcNAc
# Outline: as §1
# [16] = target: Neu5Ac(a2-6)Gal(b1-4)GlcNAc(b1-3)Gal(b1-4)GlcNAc(b1-3)Gal(b1-4)GlcNAc(b1-2)Man(a1-3)[Neu5Ac(a2-6)Gal(b1-4)GlcNAc(b1-3)Gal(b1-4)GlcNAc(b1-3)Gal(b1-4)GlcNAc(b1-2)Man(a1-6)]GalNAc
# Outline: as §1
# [17] = target: Neu5Ac(a2-6)Gal(b1-4)GlcNAc6S
# Outline: as §1
# [18] = target: Neu5Ac(a2-6)GalNAc(b1-4)GlcNAc6S
# Outline: as §1
# [19] = target: Neu5Gc(a2-8)Neu5Ac(a2-3)Gal(b1-4)GlcNAc
# Outline: as §1
binder,measurement,setting,value
B1,glycan array binding signal (z-score),[1],0.159
same,glycan array binding signal (z-score),GalNAc(b1-4)GlcNAc,-0.452
same,glycan array binding signal (z-score),GlcA(b1-3)GlcNAc,5.69
same,glycan array binding signal (z-score),[2],0.668
same,glycan array binding signal (z-score),[3],2.14
same,glycan array binding signal (z-score),[4],0.361
same,glycan array binding signal (z-score),[5],-0.16
same,glycan array binding signal (z-score),[6],0.811
same,glycan array binding signal (z-score),GlcNAc(b1-3)Man,-0.28
same,glycan array binding signal (z-score),MurNAc(b1-4)GlcNAc,-0.969
same,glycan array binding signal (z-score),[7],0.39
same,glycan array binding signal (z-score),[8],-1.31
same,glycan array binding signal (z-score),[9],2.28
same,glycan array binding signal (z-score),[10],2.15
same,glycan array binding signal (z-score),[11],-0.747
same,glycan array binding signal (z-score),[12],1.35
same,glycan array binding signal (z-score),[13],-0.335
same,glycan array binding signal (z-score),[14],0.84
same,glycan array binding signal (z-score),[15],-0.54
same,glycan array binding signal (z-score),[16],2.53
same,glycan array binding signal (z-score),[17],0.323
same,glycan array binding signal (z-score),[18],-0.037
same,glycan array binding signal (z-score),[19],-0.655
